Drawing on PubChem BioAssay AID463173 (ICCB-Longwood Screening Facility, Harvard Medical School, 2010), this text covers survival for 27 compounds.

Structures are written as SMILES. The campaign covered roughly 52,000 compounds. About 1,700 (3.3%) were called active. Cut-off read from the data, not from the text of the source: active = survival mostly below about 52% (no sharp cut-off); inactive = mostly above about 56%. The list comes from a sample in which actives are over-represented; it also holds similar structures and randomly drawn compounds.

The assay relates to Wild type. The experiment in a line: growth inhibition of S. aureus wild type versus tarO mutant, primary screen, teichoic acid synthesis inhibitors, RN4220, OD600 (AID 463173). Particulars: S. aureus RN4220 wild type/DeltatarO growth, OD600, 18 h, hits give low values, screened at 18.75 µg/mL (by protocol).
For `CCc1ccc(-n2nc3cc(C)c(NC(=O)c4cc(OC)cc(OC)c4)cc3n2)cc1`, the survival was 69% (inactive).
The figure for `COc1ccccc1C(=O)Nc1ccccc1C(=O)OCc1cc(=O)n2ccsc2n1` is -6% (active).
The figure for `N#Cc1c(N2CCOCC2)nc(N2CCOCC2)c2c1CCN(Cc1ccccc1)C2` is 112% (inactive).
On to `CCc1cccc(NC(=O)c2cc3c(s2)-c2ccccc2OC3)c1`, for which the survival was 86% (inactive).
The figure for `CCc1ccc(CNC(=O)C2COc3ccccc3C2)cc1` (configuration not stated) is 88% (inactive); for `Cc1cccc(C)c1OCCCn1c(CCNC(=O)C2CCCCC2)nc2ccccc21` it is 28% (active).
The figure for `Cc1ccccc1Cn1nnc2sc3c(c2c1=O)CCCC3` is 0% (active); for `Cc1ccc(C(=O)NCCSc2c(C)[nH]c3ccccc23)cc1C` it is 19% (active).
The figure for `CCN(CC)c1nc(-c2ccccc2)nc2ccccc12` is 108% (inactive); for `Cc1ccc(-c2cc(C(=O)Oc3ccc(C#N)cc3)no2)cc1C` it is 82% (inactive).
As for `COc1ccccc1CC(=O)Nc1ccc2nc(N3CCC(C)CC3)cc(C)c2c1`, the survival is 71% (inactive).
The figure for `Cc1ccc(NC(=O)/C=C/c2ccccc2Cl)cc1Cl` is 97% (inactive); for `Cc1cc(C)c2oc(-c3cccc(NC(=O)c4ccc(Br)o4)c3)nc2c1` it is 45% (inactive).
For `Cc1ccc(NC(=O)c2oc3ccc(S(=O)(=O)N4CCC5(CC4)OCCO5)cc3c2C)c(C)c1`, the survival is 143% (inactive).
`COc1ccc(NC(=O)c2cc3c(s2)-c2c(C)cccc2OC3)c(OC)c1`: the survival was 78% (inactive).
The figure for `CCN1CCN(CCCNC(=O)c2cc3c(s2)-c2ccccc2OC3)CC1` is 84% (inactive); for `COC(=O)c1ccccc1NC(=O)CSc1nc2ccsc2c(=O)n1CCC(C)C` it is 78% (inactive); for `CC(=O)Nc1ccc(NC(=O)CSc2nccn2Cc2ccc3c(c2)OCO3)cc1` it is 72% (inactive).
The figure for `CCOC(=O)c1cnc2c(ccc3ccccc32)c1Nc1ccc(OC)c(OC)c1` is 5% (active); for `CCOC(=O)c1c(C)[nH]c(C)c1S(=O)(=O)N1CCC(C(=O)Nc2ccc(OCC)cc2)CC1` it is -3% (active).
The figure for `O=c1c(-c2cc(-c3ccccc3)nc3c2COc2ccc(Cl)cc2-3)coc2ccccc12` is 75% (inactive).
For the compound `COC(=O)c1ccc(Cn2c(SCC(=O)Nc3ccc(F)cc3)nc3ccccc32)cc1`, the survival was 55% (inactive).
The figure for `N#C/C(=C\c1cn(CC(=O)N2CCCC2)c2ccccc12)C(=O)NC1CC1` is 103% (inactive); for `Cc1cccc(C)c1NC(=O)CN1C(=O)CCSc2ccc(S(=O)(=O)N3CCCC3)cc21` it is 72% (inactive); for `O=[N+]([O-])c1ccc(S(=O)(=O)NCc2nc3cccnc3n2Cc2ccccc2Cl)cc1` it is 74% (inactive).
The figure for `CCN1CCN(c2cc(C)c3cc(NC(=O)/C=C/c4cccc(OC)c4OC)ccc3n2)CC1` is 83% (inactive); for `CC(C)CSc1oc(-c2ccco2)nc1S(=O)(=O)c1ccc(Br)cc1` it is 27% (active).
